Screening data: PubChem BioAssay, several laboratories
CHT PAM: allosterically activates the human high affinity choline transporter; CHT-expressing cells, membrane potential dye, choline EC20; hits give high values; LV-AA mutant CHT in HEK293 cells; B-score at 10 µM; hit rate 0.49% among 310,000; Q9GZV3;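 active = initial fluorescence not abnormally high and integrated response B-score, plate-corrected, over 3 SD above library mean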
Target sequence (Q9GZV3 whole entry, looked up): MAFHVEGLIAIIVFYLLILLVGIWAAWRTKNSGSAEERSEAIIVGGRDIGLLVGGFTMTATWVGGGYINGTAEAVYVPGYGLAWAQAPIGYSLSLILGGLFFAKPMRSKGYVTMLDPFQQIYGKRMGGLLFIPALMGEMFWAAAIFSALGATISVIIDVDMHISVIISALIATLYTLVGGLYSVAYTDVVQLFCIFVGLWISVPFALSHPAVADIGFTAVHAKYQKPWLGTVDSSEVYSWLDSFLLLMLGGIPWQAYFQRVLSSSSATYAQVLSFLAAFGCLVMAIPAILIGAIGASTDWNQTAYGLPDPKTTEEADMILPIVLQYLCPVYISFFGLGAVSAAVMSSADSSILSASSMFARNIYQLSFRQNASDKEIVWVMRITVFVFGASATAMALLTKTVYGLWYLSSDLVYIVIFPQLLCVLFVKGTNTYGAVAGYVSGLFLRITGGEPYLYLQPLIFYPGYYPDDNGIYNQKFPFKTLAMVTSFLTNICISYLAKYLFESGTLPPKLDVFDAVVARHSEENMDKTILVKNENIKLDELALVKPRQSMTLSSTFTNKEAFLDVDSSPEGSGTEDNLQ
ANO1 block: mouse TMEM16A channel inhibition, primary screen | Q8BHY3 | HEK293 TMEM16A/YFP iodide influx fluorescence, ionomycin | normalized B-score (activity score, 25-100; higher = stronger inhibition) at 10 µM | hit rate 1.2% among 310,000;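 active = ratio plate-corrected score three or more library SD toward inhibition, starting fluorescence score within five deviations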;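 also: score derived from kinetic fluorescence span divided by baseline fluorescence per well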
IDE cell activ: IDE (human) activation, cell-based | P14735 | HEK cells, FAbeta-B cleavage, fluorescence polarization; 0% vehicle, 100% cell-free pure enzyme wells | activation, % at 5.96 µM | hit rate 0.073% among 340,000;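 active = activation above the mean of all tested compounds plus 3 SD, set per screening campaign, cut at about 17% in these data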
IDE cell inh: inhibitors of human insulin-degrading enzyme in cells; P14735; HEK cells, FAbetaB cleavage, fluorescence polarization; inhibition, % at 5.59 µM; hit rate 0.41% among 320,000;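 active = percent inhibition above the average of all tested compounds plus 3 SD, set per screening campaign, cut at about 16% in these data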;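 also: IDE supplied by intact live HEK cells; FP after avidin binding of uncleaved biotin substrate so inhibition keeps polarization high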
CHT block: inhibits the human high affinity choline transporter | Q9GZV3 | CHT-expressing cells, membrane potential dye, choline response; hits give low values | B-score at 10 µM | hit rate 0.86% among 310,000;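 active = B-score over 3 SD under the library average, and starting fluorescence ratio not unusually high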;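 also: choline stimulus applied at its EC90 after an EC20 pre-addition; B-score computed on integrated fluorescence ratio after choline addition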
TMEM16A act: mouse TMEM16A channel activation, primary screen; hit rate 0.3% among 340,000; B-score at 10 µM; AID 623877; HEK293 TMEM16A/YFP-H148Q/I152L, iodide quench fluorescence; hits give low values;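 active = fluorescence-ratio B-score plate-corrected deviation score at least 3 library SD below zero, with starting fluorescence score within 5 deviations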;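 also: channel opened by trigger with iodide after compound preincubation; score built on the fluorescence ratio of max minus min over baseline; more negative score means more quench and so TMEM16A activation or potentiation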
Of the large screens only hits and unclear results are named; the others gave an inactive call. An excerpt weighted towards active compounds, which were near 2.7% of everything screened.

CCOc1ccc2noc3c2c1C(=O)c1ccccc1-3	IDE cell activ 44
CCOc1ccc2nc(SCC(=O)NCc3ccccc3OC)[nH]c2c1	none
COc1ccccc1NC(=O)COc1ccc(/C=N/NC(=O)CSCc2cc(C)cc(C)c2)cc1	none
CCn1c(=O)c(C(=O)Nc2nc3ccccc3[nH]2)c(O)c2ccccc21	TMEM16A act -7.8
Oc1ccc(C(=S)N2CCCC2)cc1	none
CC(NC(=O)Cc1ccc(-c2ccccc2)cc1)c1ccccc1 (configuration not stated)	TMEM16A act -18
Cc1ccc(/C=C2\SC(=S)N(CCCC(=O)Nc3ccccc3C(=O)O)C2=O)cc1	none
Cc1nc2nc(N)nn2c(C)c1C/C=C/c1ccccc1	TMEM16A act -37
Cc1c(NC(=O)/C(C#N)=C/c2ccc(-c3cc(Cl)ccc3Cl)o2)c(=O)n(-c2ccccc2)n1C	none
Cc1ccc(NC(=O)C(NC2CCCc3ccccc32)c2ccccc2)cc1Cl (configuration not stated)	none
O=C(CCc1nc(-c2ccccc2)c(-c2ccccc2)o1)OCc1ccc(Cl)cc1	TMEM16A act -5.5
O=C(CCc1nc(-c2ccccc2F)no1)Nc1ccc(Oc2ccccc2)cc1	ANO1 block 100
COc1cccc(N2CCN(c3ccc4nnc(CCC(=O)Nc5ccc(OC)c(OC)c5)n4n3)CC2)c1	none
CCCSc1nnc(CSc2nc3ccccc3s2)n1-c1ccccc1	ANO1 block 100
Cc1nc2ncnn2c(C)c1C/C=C/c1ccccc1	none
O=C(N/N=C/C1=C(N2CCOCC2)C(=C\c2ccccc2)/CC1)Nc1ccccc1	none
O=S(=O)(Nc1ccc(-n2cnnn2)cc1)c1cccs1	none (no result: CHT PAM, ANO1 block, CHT block)
Cc1nn(-c2cccc(Cl)c2)c2nc(C(F)(F)F)[nH]c(=O)c12	ANO1 block 100
CCCNc1nc2c(c(=O)[nH]c(=O)n2C)n1Cc1cccc(Br)c1	TMEM16A act -5.8
Cc1cc(NC(=O)COC(=O)C2CCN(S(=O)(=O)c3cccc(Cl)c3Cl)CC2)no1	ANO1 block 100
CC1CCCN(S(=O)(=O)c2ccc(C(=O)Nc3nnc(-c4ccccn4)o3)cc2)C1 (configuration not stated)	none
CCN(CC(=O)Nc1c(F)cccc1F)C(=O)CCCc1cccs1	TMEM16A act -39 (no result: CHT PAM, ANO1 block, CHT block)
CC1CCCCN1CCNC(=O)Cn1nc(-c2ccccc2)ccc1=O (configuration not stated)	none
S=c1[nH]cnc2sc(-c3ccccc3)cc12	IDE cell inh 19.0
O=C(CN1CCC(NC(=O)Nc2ccc(F)cc2)CC1)Nc1ccccc1[N+](=O)[O-]	none
CCCc1c(-c2ccc(O)cc2)nn(-c2ccc(O)cc2)c1-c1ccc(O)cc1	ANO1 block 100
CC1(C)[C@@H](O)CC[C@]2(C)C3C(O)C=C4[C@H]5C[C@@](C)(C(=O)O)CC[C@]5(C)CC[C@]4(C)[C@]3(C)CC[C@@H]12 (some centres not stated)	ANO1 block 100 (no result: IDE cell activ, TMEM16A act)
CSc1ccc(/C=C/C(=O)NC(=O)c2ccccc2O)cc1	ANO1 block 25
Cc1[nH]n(-c2ccccc2)c(=O)c1C(C[N+](=O)[O-])c1ccc(Br)cc1 (configuration not stated)	ANO1 block 25
Oc1c(Br)cc(Br)cc1CNc1cnc2ccccc2c1	ANO1 block 25
O=C(O)c1ccc(Cl)cc1Nc1nc2cc(Cl)ccc2o1	ANO1 block 25
O=C(COC(=O)c1cccnc1Cl)NC(=O)c1ccc(OC(F)F)cc1	none (no result: CHT PAM, ANO1 block, CHT block)
CCOC(=O)N1CCN(C(=O)c2c[nH]c3ccc(S(=O)(=O)N(C)c4cccc(C)c4)cc3c2=O)CC1	TMEM16A act -6.3
O=C1/C(=C/c2ccco2)CCc2ccccc21	none
Cc1ccccc1N1CCN(C2CCCN(C(=O)c3snnc3C)C2)CC1 (configuration not stated)	none
Cc1cc[n+](-c2[nH]c(=O)sc2/C=N/NC([S-])=Nc2ccccc2)cc1	TMEM16A act -5.05
Cc1cc(N/N=C/c2cccc(Br)c2)nc2ccccc12	none
CC(C)NS(=O)(=O)c1ccc(NC(=O)C(C)Oc2ccc(C(=O)c3ccccc3)cc2)cc1 (configuration not stated)	ANO1 block 100
Cc1ccccc1N1CCN(Cc2c(C#N)c3ccccc3n2C)CC1	none
CCc1ccc(-c2cc(-c3n[nH]c(=S)n3CC)c3ccccc3n2)cc1	CHT block -11 (no result: IDE cell activ, TMEM16A act)
Cc1ccc(NS(=O)(=O)c2ccc3c(c2)CCN3C(=O)CCC(=O)O)cc1Cl	none
O=C(NC(=S)NNC(=O)c1cccs1)c1ccccc1	none
